Source: PubChem BioAssay (NCATS)
“And” between values parts separate entries of the source, which are not always exact repeats. Equal entries are not always repeated. Inconclusive results are not listed. Unmarked numbers belong to inactive results. The source made the active and inactive calls. The call rests on the fitted dose curve; in most records, active means well fitted curve in the direction sought with a large enough effect; inconclusive means small, poorly fitted or top-dose-only effect, or another doubt; inactive means no such curve, though single readings can be large; an effect the other way counts as inactive or inconclusive.

Experiments:
[1] = target: Cellular tumor antigen p53 (Homo sapiens) (UniProt P04637); test: Primary qHTS for small molecule compounds that upregulate eGFP-tagged delta133p53alpha (in N-terminal) cells. (AID 2060322); settings: NCI-H358 eGFP-delta133p53alpha fluorescence, 24 h; activation: stronger effect = higher value; further: nearly all actives have a fitted effect of over 75% in size;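 on activation: series mostly up to about 56 µM; 0% = DMSO vehicle and 100% = reference activator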
Chain of Cellular tumor antigen p53 (Homo sapiens) (P04637 whole entry, looked up): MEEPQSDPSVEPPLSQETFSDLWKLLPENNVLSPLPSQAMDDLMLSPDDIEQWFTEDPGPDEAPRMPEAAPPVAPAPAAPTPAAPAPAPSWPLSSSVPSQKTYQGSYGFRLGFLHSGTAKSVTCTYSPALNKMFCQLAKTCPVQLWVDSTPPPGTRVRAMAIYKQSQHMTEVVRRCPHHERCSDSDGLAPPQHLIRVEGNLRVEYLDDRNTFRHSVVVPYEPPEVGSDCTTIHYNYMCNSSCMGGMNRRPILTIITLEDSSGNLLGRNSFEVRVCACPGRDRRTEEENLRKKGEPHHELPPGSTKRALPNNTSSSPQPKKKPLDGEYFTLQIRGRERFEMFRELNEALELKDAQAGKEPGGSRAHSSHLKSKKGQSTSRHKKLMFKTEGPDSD
How it was run: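 NCI-H358 cells pre-induced 24 h with 10 ng/ml doxycycline to express N-terminal eGFP-delta133p53alpha, then dosed 24 h at 37C without doxycycline; fixed, Hoechst-stained, GFP intensity by laser scanning cytometry, normalized to DMSO (0%) and 57.5 uM 5-azacytidine (100%).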

[2] = BET inhibitor-based combinations targeting novel dependencies in MECOM-rearranged (r) AML: SET-2 cell line (AID 2202231); settings: SET-2 AML cells viability, CellTiter-Glo luminescence, 48 h; viability: stronger effect = lower value, concentration not given here; further: nearly all actives have a fitted effect of over 35% in size;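 on viability: plate controls were DMSO treated cells for no effect and wells without cells for full effect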
How it was run: (§1)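 Readout: CellTiter-Glo luminescence. Exposure: 48 h, 11 concentrations, 500 cells/well. Metric: AUC and within-line Z-AUC after DMSO/empty-well normalization.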

[3] = BET inhibitor-based combinations targeting novel dependencies in MECOM-rearranged (r) AML: OCI-AML3 cell line (AID 2202232); settings: Potency: OCI-AML3 viability; further: nearly all actives have a fitted effect of over 35% in size
How it was run: as §1

[4] = BET inhibitor-based combinations targeting novel dependencies in MECOM-rearranged (r) AML: MV-4-11 cell line (AID 2202233); further: nearly all actives have a fitted effect of over 45% in size
How it was run: (§2)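 Seeding density was 500 cells/well, and drug exposure lasted 48 hr under standard culture conditions. Read-out used CellTiter-Glo reagent with a 15 min room-temperature incubation before luminescence measurement; AUC and Z-AUC summarize the normalized responses.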

[5] = BET inhibitor-based combinations targeting novel dependencies in MECOM-rearranged (r) AML: HNT-34 cell line (AID 2202234); further: nearly all actives have a fitted effect of over 35% in size
How it was run: as §2

[6] = BET inhibitor-based combinations targeting novel dependencies in MECOM-rearranged (r) AML: UCSD-AML1 cell line (AID 2202235); further: nearly all actives have a fitted effect of over 40% in size
How it was run: as §2

[7] = BET inhibitor-based combinations targeting novel dependencies in MECOM-rearranged (r) AML: AML-191 cell line (AID 2202236; further: nearly all actives have a fitted effect of over 35% in size)
How it was run: as §1

[8] = BET inhibitor-based combinations targeting novel dependencies in MECOM-rearranged (r) AML: AML-194 cell line (AID 2202237; further: nearly all actives have a fitted effect of over 40% in size)
How it was run: as §1
Potency means the concentration at half of the fitted maximal effect.

SMILES | activation [1] | viability [2] [%] | Potency [3] | Potency [4] | Potency [5] | Potency [6] | Potency [7] | Potency [8] | Potency [2] | Potency [1]
CN(CC(=O)N(Cc1ccc(C2CCCCC2)cc1)c1ccc(C(=O)O)c(O)c1)S(=O)(=O)c1c(F)c(F)c(F)c(F)c1F | 37.6% | 114 | 9.34 µM (active) | 6.61 µM (active) | 6.61 µM (active) | inactive | 26.3 µM (active) | inactive |  | 
CC(C)=CC[C@@H](O)C1=CC(=O)c2c(O)ccc(O)c2C1=O | 3.62% |  | 14.8 µM (active) | 8.33 µM (active) | 9.34 µM (active) | 10.5 µM (active) |  | 10.5 µM (active) | 10.5 µM (active) | 
CN1CC[C@@H](c2c(O)cc(O)c3c(=O)cc(-c4ccccc4Cl)oc23)[C@@H](O)C1 |  |  | 0.263 µM (active) | 0.468 µM (active) | 0.468 µM (active) | 0.417 µM (active) | 0.372 µM (active) | 0.417 µM (active) | 0.525 µM (active) | 217 nM (active)
CCc1ccc(OCc2ccccc2C(=O)Nc2ccc3nc(C)cc(N)c3c2)cc1 | 45.3% |  | 8.33 µM (active) | 5.9 µM (active) | 4.17 µM (active) | 7.42 µM (active) |  | 6.61 µM (active) | 6.61 µM (active) | 
CC(=O)OCCN1C(=O)c2c(C)nc3ccc(S(=O)(=O)N4CCOCC4)cc3c2C1=O | 22.9% | 121 | inactive | inactive | inactive | inactive | inactive | inactive |  | 
COc1cc(C[C@@H](CO)[C@H](CO)Cc2ccc(O)c(OC)c2)ccc1O | -3.34% | 120 | inactive | inactive | inactive | inactive | inactive | inactive |  | 
Cc1ccccc1N1C(=O)c2cc(S(N)(=O)=O)c(Cl)cc2NC1C (stereo not given) | -15.9% and -14.5% | 115 | inactive | inactive | inactive | inactive | inactive | inactive |  | 
O=C(NC1CCNCC1)c1[nH]ncc1NC(=O)c1c(Cl)cccc1Cl |  |  | 1.05 µM (active) | 0.662 µM (active) | 1.05 µM (active) | 1.32 µM (active) | 2.09 µM (active) | 2.63 µM (active) | 11.8 µM (active) | 685 nM (active)
O=C(NCCO[N+](=O)[O-])c1cccnc1 | -0.853% and 0.837% | 114 | inactive | 4.68 µM (active) | inactive | inactive | inactive | inactive |  | 
COc1cccc2c1C(=O)c1c(O)c3c(c(O)c1C2=O)C[C@@](O)(C(=O)CO)C[C@@H]3O[C@H]1C[C@H](N)[C@@H](O)[C@H](C)O1 | -26.9% |  | 0.148 µM (active) | 0.0372 µM (active) | 0.263 µM (active) | 0.132 µM (active) | 0.372 µM (active) | 0.417 µM (active) | 1.18 µM (active) | 
c1ccc(CNc2nc(NCc3ccccc3)c3ccccc3n2)cc1 | 44.2% |  | 18.6 µM (active) | 9.34 µM (active) | 9.34 µM (active) | 8.33 µM (active) |  | 9.34 µM (active) | 16.6 µM (active) | 
O=C(O)c1ccc2cc(-c3ccc(O)c(C45CC6CC(CC(C6)C4)C5)c3)ccc2c1 | -20.4% |  | 0.525 µM (active) | 0.934 µM (active) | 1.05 µM (active) | 0.934 µM (active) |  | 1.05 µM (active) | 0.59 µM (active) | 
CC1(C)Cc2c(sc(NC(=S)NC(=O)c3ccccc3)c2C(=O)O)CO1 | -34.5% | 110 | inactive | inactive | inactive | inactive | inactive | inactive |  | 
O=c1oc2c(O)c(O)cc3c(=O)oc4c(O)c(O)cc1c4c23 | -6.69% and -19.7% | 113 | inactive | inactive | inactive | inactive | inactive | inactive |  | 
CCCCCCCCCCCCc1ccc(S(=O)(=O)Nc2nncs2)cc1 | -6.63% | 118 | inactive | inactive | inactive | inactive | inactive | inactive |  | 
CC[C@H](NC(C)C)[C@H](O)c1ccc(O)c2[nH]c(=O)ccc12 | -13% and -16.9% | 117 | inactive | inactive | inactive | inactive | inactive | inactive |  | 
O=C(NCCCCN1CCOCC1)c1cc2ccccc2o1 | 15.9% | 111 | inactive | inactive | inactive | inactive | inactive | inactive |  | 
OC(Cn1cncn1)(Cn1cncn1)c1ccc(F)cc1F | 6.21% and 14.6% | 116 | inactive | inactive | inactive | inactive | inactive | inactive |  | 
